# Assays:
# [1] = system: Schistosoma mansoni schistosomula (LE); assay: XTT viability relative to DMSO control; higher = more viable (less active); settings: 72 h; 10 µM
# Experimental: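 XTT/PMS was then added for a further 24 h (72 h total) and A450 was read. % viability = (sample - heat-killed control)/(DMSO control - heat-killed control) x 100, from duplicate wells in two independent experiments.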
# [2] = system: Schistosoma mansoni schistosomula (NMRI); assay: phenotypic severity score (0-4); higher = more antischistosomal effect, active = 2 or more; settings: 10 µM
# [3] = system: Schistosoma mansoni schistosomula (Liberian); assay: drug effect (1 - score/DMSO control score) (fraction); higher = more antischistosomal effect, active = 0.5 or more; extreme values may be limits of the assay; settings: 10 µM
# Summary of the method: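 Liberian-strain Schistosoma mansoni schistosomula, mechanically transformed from cercariae and pre-incubated at least 12 h, were exposed in duplicate (50 per well, flat-bottom 96-well plates) to 10 µM compound in Medium 199 with 5% FCS at 37 °C, 5% CO2, with 0.1% DMSO control wells. Wells were scored visually (10×) at 24, 48 and 72 h on a quarter-point scale from 3 (normal) to 0 (dead). Drug effect was derived from the mean test-well score relative to the mean DMSO-control score. Negative values were set to zero, and plates were valid only if control wells averaged at least 2.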
# 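Wherever phenotypic severity score (0-4) is given: visual microscopic scoring of shape, motility and density changes versus 0.5% DMSO solvent controls, one point per descriptor, degeneracy or death scored 4, mean of duplicate wells.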
Structure (SMILES),XTT viability [1],phenotypic severity score ([2]; 24 h),phenotypic severity score ([2]; 48 h),phenotypic severity score ([2]; 72 h),drug effect ([3]; 24 h),drug effect ([3]; 48 h),drug effect ([3]; 72 h)
Cc1nn(C(=O)Nc2cccc(C(F)(F)F)c2)c(C)c1Sc1ncccn1,137%,0 (inactive),0 (inactive),0 (inactive),0.15 (inactive),0.167 (inactive),0.312 (inactive)
CCn1ncc2c(NC3CCOCC3)c(CNC(=O)c3ccnn3C)c(C)nc21,92.5%,0 (inactive),0 (inactive),0 (inactive),0.05 (inactive),0.0811 (inactive),0.0303 (inactive)
O=C(C1CCCCC1)N1CC(=O)N2CCc3ccccc3C2C1 (configuration not stated),97.3%,4 (active),4 (active),4 (active),0.3 (inactive),0.351 (inactive),0.556 (active)
CCCn1c(CNc2ccccc2O)nc2ccccc21,337%,0 (inactive),0 (inactive),0 (inactive),0.136 (inactive),0.2 (inactive),0.182 (inactive)
Cn1ccnc1CNCCS(=O)(=O)c1cccc(Nc2ccc(-c3cccc(F)c3)cn2)c1,114%,0 (inactive),0 (inactive),0 (inactive),0.1 (inactive),0.0556 (inactive),0.125 (inactive)
COc1ccc(C2=NN(C3CCCCCC3)C(=O)[C@@H]3CC=CC[C@H]23)cc1OCCCCOc1ccc(-c2nn[nH]n2)cc1,31%,2 (active),0 (inactive),0 (inactive),0.35 (inactive),0.568 (active),0.667 (active)
CCCn1nnc(NC(=O)COc2ccc(C3CCCCC3)cc2)n1,89.6%,0 (inactive),0 (inactive),0 (inactive),0.136 (inactive),0.2 (inactive),0.182 (inactive)
CCC(Sc1nc2ccccc2o1)C(=O)Nc1nnc(C)s1 (configuration not stated),82.8%,0 (inactive),0 (inactive),0 (inactive),0.1 (inactive),0.111 (inactive),0.312 (inactive)
Cc1ccc2[nH]c(C3CCCNC3)c(-c3ccncc3)c2c1 (configuration not stated),75.2%,0 (inactive),0 (inactive),0 (inactive),< 0 (inactive),< 0 (inactive),0.111 (inactive)
CC(=O)Nc1ccc(-c2noc(CC3CCCN(Cc4cccc(F)c4C)C3)n2)cc1 (configuration not stated),117%,0 (inactive),0 (inactive),0 (inactive),0.1 (inactive),0.0556 (inactive),0.188 (inactive)
c1cncc(NCc2ccc(-c3cc4ccncc4cc3OC3CCNCC3)s2)c1,14.8%,3 (active),3 (active),4 (active),0.136 (inactive),0.45 (inactive),0.556 (active)
Cc1nc2ccccn2c1C(=O)NCc1ccc(Cl)cc1,81%,0 (inactive),0 (inactive),0 (inactive),0.1 (inactive),0.189 (inactive),0.333 (inactive)
CC1=Nc2ccc(Cl)cc2C(c2ccccc2)N1CCNC(=O)CN(C)C (configuration not stated),113%,0 (inactive),0 (inactive),0 (inactive),0.35 (inactive),0.333 (inactive),0.375 (inactive)
CCN(CC)C(=O)N1CCN(C)CC1,95.5%,0 (inactive),0 (inactive),0 (inactive),0.15 (inactive),0.222 (inactive),0.375 (inactive)
Cc1cccnc1NC(=O)c1cccc(OCc2c(C)noc2C)c1,114%,0 (inactive),0 (inactive),0 (inactive),0.0909 (inactive),0.15 (inactive),0.127 (inactive)
CC(=O)N1CCc2cc3nc(C)cc(C)c3cc21,112%,0 (inactive),0 (inactive),0 (inactive),0.2 (inactive),0.111 (inactive),0.0625 (inactive)
O=C([C@@H](c1ccc(Cl)cc1)c1cccnc1)N1CCN(c2ccc(C(F)(F)F)cc2)CC1,46.8%,0 (inactive),2 (active),4 (active),0.75 (active),0.722 (active),0.75 (active)
Cn1ncc2c(N3CCOCC3)nc(NCCc3c[nH]c4ccccc34)nc21,71.8%,4 (active),4 (active),4 (active),0.45 (inactive),0.676 (active),0.944 (active)

Structure (SMILES),XTT viability [1],phenotypic severity score ([2]; 24 h),phenotypic severity score ([2]; 48 h),phenotypic severity score ([2]; 72 h),drug effect ([3]; 24 h),drug effect ([3]; 48 h),drug effect ([3]; 72 h)
Clc1cccc(C(c2ccc(CN3CCNCC3)cc2)n2ccnc2)c1 (configuration not stated),76.1%,1 (inactive),1 (inactive),4 (active),0.405 (inactive),0.667 (active),0.875 (active)
O=C(Nc1nc(-c2ccccn2)cs1)C1CC1c1ccccc1F (configuration not stated),71.7%,0 (inactive),0 (inactive),0 (inactive),0.182 (inactive),0.3 (inactive),0.127 (inactive)
CC(=O)NC[C@@H]1CN(c2ccc(N3CCOCC3)c(F)c2)C(=O)O1,94.2%,0 (inactive),0 (inactive),0 (inactive),0.227 (inactive),0.2 (inactive),0.182 (inactive)
CCCCc1ccc(C(=O)Nc2nccc3ccccc23)nc1,94.2%,1 (inactive),0 (inactive),1 (inactive),0.1 (inactive),0.167 (inactive),0.188 (inactive)
CN(C)c1cc(NC(=O)Nc2ccccc2)c2ccccc2n1,-13.7%,1 (inactive),0 (inactive),0 (inactive),0.182 (inactive),0.35 (inactive),0.455 (inactive)
COCC(C)NC(=O)CSc1ncnc2sc(-c3ccccc3)cc12 (configuration not stated),93.6%,0 (inactive),0 (inactive),0 (inactive),0.1 (inactive),0.135 (inactive),0.111 (inactive)
O=C(c1ccco1)N(CCCn1ccnc1)c1nc2c(Cl)cccc2s1,46.4%,0 (inactive),0 (inactive),0 (inactive),0.0909 (inactive),0.4 (inactive),0.4 (inactive)
O=C(C1CCN(c2nnc(-n3cccc3)s2)CC1)N1CCC(Cc2ccccc2)CC1,103%,1 (inactive),1 (inactive),0 (inactive),0.0526 (inactive),0.111 (inactive),< 0 (inactive)
CC1(C)Cc2c(c(N3CCOCC3)nc3snc(Br)c23)CO1,71.5%,0 (inactive),0 (inactive),0 (inactive),0.0455 (inactive),0.1 (inactive),0.105 (inactive)
CNC(=O)CNc1nc(-c2ccccn2)nc2scc(-c3ccccc3)c12,90%,0 (inactive),0 (inactive),0 (inactive),0.105 (inactive),0.111 (inactive),0.125 (inactive)
NCCN(C(=O)c1ccc(Cl)cc1Cl)c1ccc(OCc2ccc(Cl)cc2)cc1,22.7%,0 (inactive),0 (inactive),0 (inactive),0.4 (inactive),0.333 (inactive),0.312 (inactive)
C[C@H](C(N)=O)N1CCCC[C@H]1c1ccc(OCc2cccc(F)c2)cc1,118%,0 (inactive),0 (inactive),0 (inactive),0.05 (inactive),0.0811 (inactive),0.212 (inactive)
COC(=O)C1=C(C)NC(C)=C(C(=O)OC(C)C)C1c1cccc2nonc12 (configuration not stated),63.2%,2 (active),0 (inactive),0 (inactive),0.15 (inactive),0.189 (inactive),0.111 (inactive)
Cc1cc2ccccc2n1CC(=O)N1CC(C(=O)N2CCCCC2)Oc2ccccc21 (configuration not stated),71.5%,0 (inactive),1 (inactive),0 (inactive),0.05 (inactive),0.027 (inactive),0.111 (inactive)
O=C(NCCc1ccn(-c2ccccc2)n1)C1CCCCC1,74.1%,0 (inactive),0 (inactive),0 (inactive),0.136 (inactive),< 0 (inactive),0.0526 (inactive)
Cc1ccc(NC(=O)c2nc[nH]c2C(=O)Nc2nc3ccccc3[nH]2)c(C)c1,50.8%,3 (active),4 (active),4 (active),0.273 (inactive),0.4 (inactive),0.278 (inactive)
O=C1N(Cc2cc3ccccc3s2)CC2CN(Cc3ccccc3)CCN12 (configuration not stated),87.2%,0 (inactive),0 (inactive),0 (inactive),0.182 (inactive),0.3 (inactive),0.236 (inactive)
Cc1ncc(-c2ccnc(Nc3ccc(S(C)(=O)=O)cc3)n2)n1C(C)C,66.9%,0 (inactive),0 (inactive),0 (inactive),0.15 (inactive),0.135 (inactive),0.167 (inactive)
